According to ChEMBL document CHEMBL3988442, “University of Dundee, Small-Polar-MMV Screening Library” (2021):
The campaign covered roughly 69,000 compounds. About 950 (1.4%) showed an effect of 50% or more. The list comes from a sample in which strong results are over-represented; it also holds similar structures and randomly drawn compounds.

Tested on: Mycobacterium tuberculosis
Assay: Cornell M. t heat shock assay; further: in the data most compounds retested in dose-response had high values
Assay type: functional, organism-based
Set-up: dose or concentration left out as unconfirmed

| Structure (SMILES) | Percent Effect [%] |
| --- | --- |
| O=C(O)c1ccc(SCC(=O)c2ccccc2)nc1 | 25.44 |
| CC(C)(C)[S+]([O-])CCNC(=O)c1csc(NC2CC2)n1 (stereo not drawn) | -16.11 |
| Cc1ccc(CN(CCCn2ccnc2)Cc2ccccc2O)s1.O=C(O)CC(O)(CC(=O)O)C(=O)O | 35.85 |
| Cc1ccc(C(CCNCCN(C)C)C2CCOC(C)(C)C2)cc1.O=C(O)C(=O)O (stereo not drawn) | 1.762 |
| CC(C)CCc1nc(CNCC2CCCN2c2cccnn2)cs1 (stereo not drawn) | 75.49 |
| Cc1nc(N2CCC(O)(c3ccccc3)CC2)c2c(C)nn(C)c2n1 | 12.95 |
| CC(C)(C)c1nnc(CNc2c(F)cccc2-n2cccn2)o1 | 0.6342 |
| Cl.O=c1c2sccc2nc2n1CCN(Cc1cc(F)ccc1F)CC2 | 0.6259 |
| N#Cc1ccc(NC2CCN(c3ncccn3)CC2)cc1Cl | -23.07 |
| CN(C)CCN1CCCC12CCCN(C(=O)c1cccnc1)C2.O=C(O)C(F)(F)F.O=C(O)C(F)(F)F (stereo not drawn) | -7.014 |
| CC(=O)N1C[C@@H]2CC[C@H](C1)N(C(=O)CCc1n[nH]c3c1CCCC3)C2 | -1.596 |
| Cc1ccc2c(c1)C(NCc1nnc3n1CCCCC3)CCCO2 (stereo not drawn) | -13.54 |
| CCN(CCN(C)C)c1nc(CCN)nc2sc(C)c(C)c12 | 91.54 |
| CCC1(CC)Cc2ccccc2-c2nc(CN(C)C)nc(O)c21 | 51.81 |
| CCSCCNc1cc(C)nc2c(C)c(C)nn12 | 105.5 |
| COC(=O)N1C[C@H]2CC[C@@H]1CN(Cc1cscn1)C2 | 1.905 |
| CC(c1cn2ccsc2n1)N1Cc2ncccc2C1=O (stereo not drawn) | -27.43 |
| Cc1ccc2c(c1)OCCCC2NCc1nccn1CC(C)C (stereo not drawn) | 101.9 |
| c1ccc(CCN2CCCC2c2ccnc(Nc3cnccn3)n2)cc1 (stereo not drawn) | 57.03 |
| COc1nccnc1-c1cc(NC2CCNCC2)nc2[nH]ccc12 | -16.125 |
| c1ccc(CNc2ccccc2N2CCCC2)nc1 | 50.65 |
| O=C(CCCNC(=O)NCC1CCCO1)Nc1ccc(Cl)cc1 (stereo not drawn) | 40.56 |
| CCCNC(=O)c1cc2c(s1)CCN2C(=O)CN(C)C.O=C(O)C(F)(F)F | 1.454 |
| Cc1nnc2n1CCN(Cc1ncc(-c3ccc(F)cc3)o1)C2 | 77.14 |

| Structure (SMILES) | Percent Effect [%] |
| --- | --- |
| Cc1ccnc(N2CCCC(c3noc(C(C)C)n3)C2)n1 (stereo not drawn) | 12.21 |
| CCCC1CN(CC(C)C)C(=O)c2cccnc2O1 (stereo not drawn) | -5.035 |
| Cl.O=C(C1CCC1)N1C[C@@H](c2ccsc2)[C@@H]2CN(C3CCCCC3)CC[C@@H]21 | -50.24 |
| Cc1ccc2c(c1)C(NC(=O)N(C)C)CC21CCN(CC2CC2)CC1.O=C(O)C(F)(F)F (stereo not drawn) | -3.475 |
| CCC(CC)C(=O)N1CCOC2(COCCN(CC(=O)NC)C2)C1.O=C(O)C(F)(F)F (stereo not drawn) | -7.076 |
| O=C(Cc1ccccc1F)N1C[C@@H]2COC[C@]2(COc2cccnc2)C1.O=C(O)C(F)(F)F | -4.707 |
| Cc1ccc(C(=O)N2Cc3c(CN(C)C)nn(C)c3C2)cc1C.O=C(O)C(F)(F)F | -17.18 |
| CC(C)(C)Nc1c(C2CCCN(C(=O)C3CC3)C2)nc2ccccn12.Cl (stereo not drawn) | -26.51 |
| O=C(Nc1ccccc1)N1C[C@H]2C[C@H](C(=O)N3CCCC3)[C@@H](C1)O2 | -25.79 |
| COCC(=O)NC[C@H]1CC[C@H](c2nnc(-c3ccncc3)o2)CC1 | -43.76 |
| CCS(=O)(=O)CCNc1nc(C2CCCC2)nc2c1cnn2C | -23.34 |
| CO[C@H]1C(=O)N(C)C2(CCNCC2)[C@@H]1C(=O)Nc1ccccc1 | 47.74 |
| Cc1oc(-c2ccccc2)nc1CC(=O)NC1=NCCS1 | 20.62 |
| CN1CCCCC1c1ncc2c(n1)CCN(CCCc1ccccc1)C2 (stereo not drawn) | 101.2 |
| CC[C@@H]1N(C)CCC[C@]12CCC(=O)N2Cc1ccncc1.O=C(O)C(F)(F)F.O=C(O)C(F)(F)F | -9.742 |
| COc1ccccc1N1CCN(C(=O)Cn2nc(C)cc2C)CC1(C)C | 8.115 |
| COCC(=O)N1CCN(Cc2cccnc2)c2ncccc2C1.O=C(O)C(F)(F)F.O=C(O)C(F)(F)F | -17.68 |
| CCOCC1CN(Cc2cnn(C)c2)Cc2c1cnn2CC.O=C(O)C(F)(F)F (stereo not drawn) | -24.32 |
| Cc1nc(CN(C)C2CCN(Cc3nc4ccccc4s3)C2)no1 (stereo not drawn) | -21.16 |
| c1cnn(CCN2CCOC(Cn3cccn3)C2)c1 (stereo not drawn) | -7.25 |
| Cc1cccc(CN2CCC3(CCN(c4ncccn4)CC3)C2=O)c1.O=C(O)C(F)(F)F | 21.29 |
| CN(CCc1cccc2ccccc12)Cc1nc(N)nc(N(C)C)n1 | 75.75 |
| c1ccc(OCc2ccncc2)c(CNC2CCc3ncnn3C2)c1 (stereo not drawn) | 14.47 |
| CN(C)S(=O)(=O)c1ccc(-c2nc(C#N)c(NC(C)(C)C)o2)o1.Cl | 74.72 |

| Structure (SMILES) | Percent Effect [%] |
| --- | --- |
| Cn1cnc2c1CCN(CCCc1ccccc1)C2 | 8.155 |
| CN(Cc1nccs1)c1nc(-c2ccccn2)nc2c1CCNCC2 | 47.94 |
| CCN1CCC(c2nc3ccc(NC4CCC4)cn3n2)CC1.O=C(O)C(F)(F)F | 28.46 |
| CCOC(=O)CSc1nnc([C@@H](N)C(C)CC)o1.Cl (stereo partly drawn) | -17.57 |
| CC(C)c1nnc(N2C[C@@H]3CC[C@H](C2)N(Cc2ccccc2)C3)s1 | 34.82 |
| CCN(CC)c1ccc(NC(=O)NCC2CCOC2)cn1 (stereo not drawn) | 3.627 |
| CC(C)NC(=O)c1ccc2c(c1)C1(CCN(C(C)C)CC1)C(=O)N2.O=C(O)C(F)(F)F | -33.29 |
| Cc1c[nH]c(CN2CCC3(CCCN(Cc4ccc(F)c(F)c4)C3)C2)n1 (stereo not drawn) | 58.72 |
| COc1ccc(CNC(Cc2ccsc2)c2ccc(C)cn2)c(OC)c1 (stereo not drawn) | 104.3 |
| O=C(NCC1CC1)[C@H]1C[C@H]2OCC[C@H]2N(CCc2ccccc2)C1.O=C(O)C(F)(F)F | -0.2328 |
| COc1ccccc1N1CCN(Cc2ncc(C)c(OC)c2C)CC1=O | 18.05 |
| COc1c(C2CCCN2CC(=O)Nc2cc(C)no2)c(C)nn1C (stereo not drawn) | 8.972 |
| COCc1nc2cc(NCc3ccncc3)ccc2o1 | 47.84 |
| CCc1ncnc2c1CCN(CC(=O)N(C)C)CC2.O=C(O)C(F)(F)F | -2.001 |
| CN1C(=O)CC(c2ccccc2)C12CCN(CCO)CC2.O=C(O)C(F)(F)F (stereo not drawn) | 13.27 |
| Cc1cnc(CN2CCN(c3ccc4nncn4n3)C(C)C2)cn1 (stereo not drawn) | -3.544 |
| COc1ccc(Cl)cc1CNCCCn1ccnc1 | 13.48 |
| CN(C)[C@@H]1CCN(C(=O)c2ccccn2)[C@H]1Cc1ccncc1 | 0.1149 |
| CN1CCC(c2nnc3ccc(C(=O)NC4CCCC4)cn23)C1.O=C(O)C(F)(F)F (stereo not drawn) | -23.72 |
| CCS(=O)(=O)N1CCC2(CCCN(Cc3ccc(F)c(F)c3)C2=O)C1 (stereo not drawn) | -4.443 |
| COC(=O)CCc1c(C)nc2cc(O)nn2c1C | -4.051 |
| Cc1nc(C)n(CC2CCCCN2Cc2ncc(C(C)(C)C)o2)n1 (stereo not drawn) | -15.1 |
| Cc1cccc(CN2CC3(CCN(C(=O)N(C)C)CC3)OCC2=O)n1.O=C(O)C(F)(F)F | -24.23 |
| Cl.O=C(NC1CCCC1)c1ccnc(C2CCNCC2)c1 | -6.855 |

| Structure (SMILES) | Percent Effect [%] |
| --- | --- |
| I.c1ccc(Sc2ccc3c(c2)OCO3)c(CNC2=NCCN2)c1 | 5.756 |
| COc1ccc(CN2CCC3(CC2)NC(=O)CC3c2cnn(C)c2)cc1.O=C(O)C(F)(F)F (stereo not drawn) | -26.9 |
| Cc1ccc(O)c(CN(CCCn2ccnc2)Cc2ccc(C)s2)c1.O=C(O)CC(O)(CC(=O)O)C(=O)O | 105.6 |
| Cc1cnn(CCNCc2csc(-c3cccs3)n2)c1 | 25.75 |
| O=C(O)c1ccc2c(CN3CCOCC3)c[nH]c2c1 | -11.23 |
| Cc1cccc(CN2CCC3(CC2)CN(c2cccnc2)C(=O)CO3)n1.O=C(O)C(F)(F)F.O=C(O)C(F)(F)F | -14.12 |
| COc1ccc(CNCc2ccnc(N3CCCC3)c2)c(OC)c1.Cl | 15.53 |
| NC(=O)NC(=O)CCN1CCCN(c2nccs2)CC1 | 91.9 |
| CO[C@@H]1CCN(Cc2ccoc2)C[C@@H]1Cc1ccccc1.O=C(O)C(F)(F)F | 28.11 |
| O=C(CC1CN(Cc2ccccc2)CCO1)NC1CCCC1 (stereo not drawn) | -14.55 |
| CC(C)CN(Cc1nc2c(cnn2C)c(=O)[nH]1)C(C)C | 9.965 |
| Cc1ccc(C)c(-n2ncc(C(=O)N(C)CCc3ccccn3)c2N)c1 | 29.21 |
| CC(C)Cc1nc(CN2CCc3onc(-c4cccc(F)c4)c3C2)no1 | 52.2 |
| Cc1noc([C@@H]2C[C@H]3OCC[C@H]3N(S(=O)(=O)c3cccnc3)C2)n1.O=C(O)C(F)(F)F | -33.58 |
| Cc1nc2c(c(N3CCN(c4ncccc4C(N)=O)CC3)n1)CCNC2 | 6.854 |
| COc1cccc(OC)c1CN1CC(=O)N(c2ccc(C)cc2)CC1C (stereo not drawn) | 53.82 |
| Cc1cnn(CC2CN(c3cnc4ccccc4n3)CCO2)c1 (stereo not drawn) | 103.1 |
| CC(C)CC(NCc1cscn1)c1ccccn1 (stereo not drawn) | 27.38 |
| O=C(NCCc1c[nH]c2ccccc12)C1CCC(Cn2cnnn2)CC1 (stereo not drawn) | 2.28 |
| CCn1ncc2c1C(COC)N(C(=O)c1cccs1)CC2.O=C(O)C(F)(F)F (stereo not drawn) | 19.39 |
| Cn1ccc(-c2cc(C(=O)N3CCCCC3)c3ccccn23)n1 | 2.688 |
